KB-3-1 tox: KB-3-1 parental cell cytotoxicity. KB-3-1 viability, CellTiter-Glo ATP luminescence, 72 h. Potency, µM (series often up to 46.1 µM), usual class: cytotoxic. actives 1.4% (n = 400,000); note: % is set by controls: 0 for no effect and ±100 for the full control effect; nearly all actives have a fitted effect of over 60% in size
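Luminescent ATP read-out (CellTiter-Glo) measures survival of drug-naive KB-3-1 cells after 72 h compound exposure at 37 °C. Titration series was screened from lowest to highest concentration, with DMSO vehicle plates as background controls.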
HT1080 IDH1KD tx: HT-1080 IDH1 knockdown cell toxicity (counter line); Potency, µM (highest dose often 46.1 µM), without a hit: top-dose activity, negative = toxicity, actives largely listed as cytotoxic; HT-1080 IDH1 knockdown viability, ATP luminescence, 48 h; AID 686971; actives 2% (n = 360,000);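 note: 0% = DMSO wells and -100% = cell-free medium wells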
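Using the IDH1-knockdown HT-1080 line run in the same batch and compound series as the NT line, viability after 48 h at 37 °C was determined by CellTiter-Glo luminescence and expressed as % activity.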
KB-V1 MDR tox: kills drug-selected multidrug resistant KB-V1 cells; KB-V1 MDR cells viability, CellTiter-Glo, 72 h; Potency, µM (top dose mostly 46.1 µM), usual class: cytotoxic; actives 3.4% (n = 400,000); note: % is set by controls: 0 for no effect and ±100 for the full control effect; nearly all actives have a fitted effect of over 60% in size
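Cytotoxicity via CellTiter-Glo luminescence after 72 h compound exposure at 37 degrees C. Cells: drug-selected KB-V1 line, DMEM phenol-red free plus 10% FBS. Compounds tested at multiple concentrations; normalized data fitted to concentration-effect curves.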
MCF10A rerep: inducers of DNA re-replication in MCF 10A breast cells | MCF 10A DNA re-replication, Hoechst nuclear intensity, 48 h | Potency, µM (titrated, usually from 46.1 µM), without a hit: at the top dose activity, positive = re-replication, hits mostly activators | actives 2.9% (n = 350,000); note: % of control where 0% means no effect; nearly all actives have a fitted effect of over 50% in size
SW480 rerep: induces DNA re-replication in SW480 colon adenocarcinoma cells. SW480 DNA re-replication, Hoechst DNA content imaging, 48 h. Potency, µM (series often up to 46.1 µM), for inactives: top-dose re-replication activation, most hits filed as activators. actives 1.8% (n = 340,000); note: % of control where 0% means no effect; nearly all actives have a fitted effect of over 55% in size
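Per well, 250 cells were exposed to pinned compound for 48 hr. Nuclear DNA was visualised with Hoechst (40 min, 37 C) and total object intensity recorded by fluorescence scanning.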
HT1080-NT tox: kills 2HG-producing HT-1080-NT fibrosarcoma cells. HT-1080-NT fibrosarcoma viability, CellTiter-Glo ATP luminescence, 48 h. Potency, µM (highest dose often 46.1 µM), inactives show top-dose activity, negative = less viability, usual class: cytotoxic. actives 1.6% (n = 360,000). AID 686970;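 note: NT is the 2HG producing partner of a matched IDH1 knockdown line; 0% = DMSO-treated cells and -100% = media-only wells without cells; nearly all actives have a fitted effect of over 55% in size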
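Viability by CellTiter-Glo luminescence after 48 h compound exposure at 37C of HT-1080-NT cells (750/well, RPMI, 5% FBS). % activity scaled between DMSO wells and medium-only wells, then curve-fitted and categorized by curve class.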
Active calls of the source: *; i = inactive; ? = inconclusive; . = no result shown; [ ] = another dose, or the depositor's remark. A selection: hits, their analogues and other compounds. The true share with any hit is near 8%. Calls come from the whole dose curve; as a rule, active = well fitted curve in the direction sought with a large enough effect; inconclusive = small, poorly fitted or top-dose-only effect, or another doubt; inactive = no such curve, though single readings can be large; an effect the other way counts as inactive or inconclusive. Potency is the fitted concentration of half-maximal effect.

SMILES	KB-3-1 tox	HT1080 IDH1KD tx	KB-V1 MDR tox	MCF10A rerep	SW480 rerep	HT1080-NT tox
COCC(C)NC(=O)c1cc2c(=O)n3cccc(C)c3nc2s1 (configuration not stated)	i	.	i	.	.	.
CCOc1ccc(-c2cc(CCCC(=O)NCCc3ccc(OCC)c(OCC)c3)no2)cc1	i	.	i	.	.	.
Cn1cc(Br)c(C(=O)NN2C(=O)C3C4C=CC(C5CC45)C3C2=O)n1 (configuration not stated)	i	12%	i	?	-36%	6%
O=C(/C=C/c1ccccc1)NC(NC(=S)Nc1ccc(Cl)cc1Cl)C(Cl)(Cl)Cl (configuration not stated)	i	?	?	12µM*	?	-24%
CC(Oc1ccc(F)cc1)C(=O)N1CCC(c2nc3ccccc3s2)CC1 (configuration not stated)	i	.	8.2µM*	.	.	.
Cc1ccc2cccnc2c1NC(=S)NC(=O)c1ccccc1	i	?	15µM*	14%	10%	11µM*
O=C(O)/C=C/c1cn(-c2ccccc2)nc1-c1ccc2c(c1)OCCO2	i	-10%	i	0%	0%	-6%
COc1ccccc1-c1cc(C(F)(F)F)c(C#N)c(=O)[nH]1	i	-1%	i	?	20%	3%
Cc1ccc(C)c(-n2c(=O)c(C#N)cc3c(=O)n4ccccc4nc32)c1	i	6%	?	?	4%	-4%
Cc1ccc(-c2nc3n(n2)Cc2ccccc2-3)cc1	i	?	?	?	-7%	?
CCN(CC)c1ccc(CNCCCSc2nnnn2C)cc1	i	.	i	.	.	.
COc1cc2ncnc(Nc3ccc(F)c(Cl)c3)c2cc1OCCCN1CCOCC1	.	.	.	30µM*	15%	.
C=CCn1c(SCC(=O)Nc2cc(C)on2)nc2sc3c(c2c1=O)CCCC3	i	16%	i	-10%	-2%[9.22 µM]	15%
O=C(CSc1nnc(-c2ccncc2)o1)NC1C2CC3CC(C2)CC1C3 (configuration not stated)	i	-7%	?	3%	-4%	-4%
O=[N+]([O-])c1ccc(CN2CCN(c3ccc([N+](=O)[O-])cc3)CC2)cc1	?	?	i	15%	-4%	?
COc1ccc(SC[C@H](C)CN2CC[C@H](O)CCC2=O)cc1	i	.	i	.	.	.
CCCCOc1ccc(C(=O)Nc2ccc(N3CCN(C(=O)C(C)C)CC3)cc2)cc1	i	-17%	i	2%	2%	-5%
O=C(NCC1CCCO1)C(c1cccs1)N(Cc1ccccc1Cl)C(=O)c1ccc(-c2ccccc2)[nH]1 (configuration not stated)	i	?	4.1µM*	?	?	-19%
CCN(Cc1ccccc1)C(=O)c1ccccc1C	i	2%	?	8%	-5%	6%
Cc1cccc(C2NC(=O)c3ccccc3N2)c1 (configuration not stated)	13µM*	?	?	15µM*	16µM*	?
COc1ccc(N2CCN(C(=O)c3cc4cc5ccc(Cl)cc5nc4o3)CC2)cc1	i	.	?	.	.	.
O=c1c2ccccc2nc(SCc2cccc(F)c2)n1C1CCCC1	i	4%	?	18µM*	11%	0%
O=C(Sc1ccc(Cl)cc1)c1ccccn1	i	23µM*	i	9%	-6%	?
O=C(CSc1nc2ccc(Nc3nc(N4CCOCC4)nc(N4CCOCC4)n3)cc2s1)Nc1ccccc1F	13µM*	4%	2.6µM*	2.1µM*	2.9µM*	7%
Cc1cc(Br)ccc1NC(=O)CN1C(=O)C2C3CC(c4ccccc4)C(C3)C2C1=O (configuration not stated)	i	-24%	21µM*	?	5%	-12%
SMILES	KB-3-1 tox	HT1080 IDH1KD tx	KB-V1 MDR tox	MCF10A rerep	SW480 rerep	HT1080-NT tox
CC(C)Oc1ccc(C(=O)Nc2c(C(=O)Nc3cccc(F)c3)oc3ccccc23)cc1	i	.	i	.	.	.
C#CC[N+](C)(C)CC#Cc1ccccc1	?	-5%	i	18%	15%	-19%
CCn1cc([N+](=O)[O-])c(C(=O)N2N=C(c3cccc4ccccc34)CC2c2ccccc2O)n1 (configuration not stated)	i	18µM*	i	12%	?	?
CCOC(=O)c1[nH]c2ccc(F)cc2c1NC(=O)CCN1CCOCC1	i	11%	i	2%	-229%	10%
CSc1ccccc1NC(=O)CN(c1ccccc1Br)S(C)(=O)=O	i	8%	15µM*	-1%	9%	10%
c1ccc2nc(-c3nc4ccccc4[nH]3)ccc2c1	?	13µM*	?	6%	1%[9.22 µM]	26µM*
Cc1ccc(C(=O)N2CCC(N3CCN(Cc4ccc(F)cc4)C(=O)C3=O)CC2)cc1	i	.	i	.	.	.
CN1CCN(C2Cc3cc(Cl)ccc3Sc3cc(F)ccc32)CC1 (configuration not stated)	18µM*	?	18µM*	?	?	?
O=C(Nc1cc(Sc2ccccn2)cc([N+](=O)[O-])c1)c1cccc(F)c1	13µM*	?	13µM*	5%	-3%	-25%
O=C(Nc1ccc([N+](=O)[O-])cn1)c1ccc(Br)o1	i	6%	i	2%	1%	?
O=C(NCC(c1cccnc1)N1CCN(c2ccc(F)cc2)CC1)OCc1ccccc1 (configuration not stated)	i	-5%	?	4%	4%	-7%
COCCCNC(=S)N(CCO)Cc1cc2cc3c(cc2[nH]c1=O)OCCO3	?	-3%	i	0.65µM*	-69%	1%
CCN(C[C@H]1N[C@@](C)(C(=O)OC)[C@H]2C(=O)N(Cc3ccccc3)C(=O)[C@@H]12)C(=O)C1CCCCC1	i	0%	i	-5%	1.5µM*	2%
COc1ccccc1[C@@H]1C(c2ccc(F)cc2)=NN(c2ccccc2)[C@H]1C(=O)N1CCOC1=O	i	-8%	i	4.1µM*	21µM*	-3%

Assay outcomes deposited in PubChem BioAssay by National Center for Advancing Translational Sciences (NCATS).
